# Compound activity: PubChem, National Center for Advancing Translational Sciences (NCATS)
# Sampled rows, rich in hits. Any-hit rate of the full collection: about 4.7%.
# HepG2 tox-1: HepG2 cytotoxicity, counter-screen for TGF-b inhibitors | HepG2 CAGA-GFP viability, ATP luminescence, 18 h | Potency, µM (highest dose often 46.1 µM), inactives show at the top dose activity change, negative = cytotoxicity, most hits filed as cytotoxic | 410,000 compounds, 0.76% hits | AID 588856; note: potency is the fitted concentration of half-maximal effect
#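 HepG2 CAGA-GFP cells (1000/well, DMEM with 1% FBS) received compound, then TGF-beta at 500 pg/mL final, and were incubated 18 hours at 37 degrees C. Viability was read by CellTiter-Glo luminescence. Media-only wells were set as complete cell-killing and DMSO as no toxicity.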
# ATXN viability: cell viability loss in ATXN counter-screen. S2 cells (HEK-293 line with an ATXN2-luciferase reporter) viability, CellTiter-Fluor protease fluorescence, 24 h. Potency, µM (doses to about 56.7 µM), usual class: cytotoxic. 400,000 compounds, 0.49% hits; note: potency is the fitted concentration of half-maximal effect; nearly all actives have a fitted effect of over 40% in size
# DRD3 agonist: agonists of human D3 dopamine receptor; P35462; AID 652048; D3R DiscoveRx beta-arrestin cells, luminescence, 90 min; 410,000 compounds, 0.58% hits; max activation, %; in the data active = max activation above about 30%; note: 0% is about no effect
# Target sequence (P35462 whole entry, looked up): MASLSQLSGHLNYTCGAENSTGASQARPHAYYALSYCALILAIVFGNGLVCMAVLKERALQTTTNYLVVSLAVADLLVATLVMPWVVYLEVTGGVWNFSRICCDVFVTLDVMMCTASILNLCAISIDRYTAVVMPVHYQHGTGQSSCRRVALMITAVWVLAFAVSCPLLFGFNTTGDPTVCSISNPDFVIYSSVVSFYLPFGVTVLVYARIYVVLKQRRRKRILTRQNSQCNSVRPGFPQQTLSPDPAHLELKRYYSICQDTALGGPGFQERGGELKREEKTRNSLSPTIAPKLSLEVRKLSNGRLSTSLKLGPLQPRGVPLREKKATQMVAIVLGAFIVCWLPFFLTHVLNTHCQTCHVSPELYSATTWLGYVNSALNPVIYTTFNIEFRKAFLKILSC
#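 Cells at 1500/well, incubated overnight, then treated with pinned compounds (dopamine as control) for 90 min at 37 degrees C. DiscoveRx reagent added for 30 - 60 minutes at room temperature; luminescence read.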
# DRD3 antagonist: blocks the human D3 dopamine receptor | 360,000 compounds, 2.5% hits | D3R cells, DiscoveRx beta-arrestin luminescence, antagonist mode; active compounds read low | max response, negative = inhibition, %; in the data active = max response below about -50%; inconclusive = no clear call, values can overlap the other calls; note: % is set by controls: 0 for no effect and ±100 for the full control effect
#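 Cells expressing the human receptor were seeded at 1500 cells/well, incubated overnight at 37 degrees C in 5% CO2, then exposed to library compounds with dopamine controls for 90 minutes at 37 degrees C before luminescent detection.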
# TGFb inhibitor: blocks TGF-b signaling; HepG2 CAGA-GFP TGF-b/SMAD3 reporter, GFP fluorescence, 18 h; TGF-beta stimulated, 500 pg/mL final; 410,000 compounds, 1.2% hits; Potency, µM (highest dose often 46.1 µM), for inactives: top-dose activity, negative = inhibition, actives largely listed as inhibitors; note: potency is the fitted concentration of half-maximal effect; % is set by controls: 0 for no effect and ±100 for the full control effect; nearly all actives have a fitted effect of over 65% in size
#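 Using HEPG2 CAGA-GFP reporter cells at 1000 cells/well, we pinned test compounds, stimulated with recombinant TGF-beta (500 pg/mL final) and measured total well GFP after 18 h.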
# ATXN2 expr inh: ATXN2 expression inhibition; HEK-293 ATXN2-luciferase reporter, luminescence, 24 h; Potency, µM (top dose mostly 57 µM), for inactives: at the top dose activity change, negative = inhibition, hits mostly inhibitors; 360,000 compounds, 0.72% hits; AID 1745845; note: potency is the fitted concentration of half-maximal effect; % is set by controls: 0 for no effect and ±100 for the full control effect; nearly all actives have a fitted effect of over 55% in size
#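 ATXN2-luciferase reporter cells (luciferase flanked by upstream and downstream ATXN2 gene portions) were treated 24 h at 37 °C with compounds at up to 57 uM. SteadyGlo luminescence gave expression; GF-AFC fluorescence gave viability.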
# TGFb CAGA inh: confirmation of TGF-b signaling inhibitors in HepG2 reporter cells; shares compounds with TGFb inhibitor; HepG2 CAGA-GFP TGF-b reporter, GFP fluorescence, 18 h; cells stimulated with TGF-beta, 500 pg/mL; Potency, µM (top dose mostly 46.1 µM), for the others: top-dose activity, negative = inhibition, hits mostly inhibitors; 1,600 compounds, 63% hits; AID 720534; note: potency is the fitted concentration of half-maximal effect; % is set by controls: 0 for no effect and ±100 for the full control effect; nearly all actives have a fitted effect of over 65% in size
# HepG2 tox-2: HepG2 cytotoxicity, TGF-b inhibitor counterscreen | shares compounds with TGFb inhibitor | HepG2 CAGA-GFP viability, ATP luminescence, 18 h; cells stimulated with TGF-beta, 500 pg/mL | 1,600 compounds, 27% hits | Potency, µM (top dose mostly 46.1 µM), inactives show at the highest dose activity, negative = cytotoxicity, most hits filed as inhibitors | AID 720535; note: potency is the fitted concentration of half-maximal effect; % is set by controls: 0 for no effect and ±100 for the full control effect; nearly all actives have a fitted effect of over 70% in size
# CCL64 TGFb inh: TGF-b inhibition, CCL64 orthogonal assay; shares compounds with TGFb inhibitor; CCL64 CAGA-GFP reporter, TGF-b stimulated, GFP fluorescence, 18 h; Potency, µM (series often up to 46.1 µM), inactives show at the top dose activity, negative = inhibition, most hits filed as inhibitors; 1,600 compounds, 41% hits; AID 720536; note: potency is the fitted concentration of half-maximal effect; nearly all actives have a fitted effect of over 65% in size
# COP TGFb inh: validation of TGF-b inhibitors in HepG2 COP promoter reporter | AID 720537 | Potency, µM (doses to about 46.1 µM), without a hit: top-dose activity, negative = inhibition, hits mostly inhibitors | HepG2 COP-GFP TGF-b reporter, GFP fluorescence, 18 h; cells stimulated by added recombinant TGF-beta | shares compounds with TGFb inhibitor | 1,600 compounds, 3% hits; note: potency is the fitted concentration of half-maximal effect; nearly all actives have a fitted effect of over 70% in size
# * hit, by the source's call; i = inactive; ? = inconclusive; nt = no result shown; ! = not confirmed by another sample; [ ] = dose if it differs, or a comment. Unless noted, calls come from the whole dose curve; as a rule, active = well fitted curve in the direction sought with a large enough effect; inconclusive = small, poorly fitted or top-dose-only effect, or another doubt; inactive = no such curve, though single readings can be large; an effect the other way counts as inactive or inconclusive.
SMILES,HepG2 tox-1,ATXN viability,DRD3 agonist,DRD3 antagonist,TGFb inhibitor,ATXN2 expr inh,TGFb CAGA inh,HepG2 tox-2,CCL64 TGFb inh,COP TGFb inh
CN(C)CCCN(C(=O)COc1ccccc1)c1nc2ccc(F)cc2s1,-2%,i,-10,-6,18%,nt,nt,nt,nt,nt
CC(C)C[C@@H](CN1CCC[C@@H]1CN1C(=S)NC[C@@H]1Cc1ccc(O)cc1)N1C[C@H](Cc2ccccc2)N(CCc2ccccc2)C1=S,-6%,?,-4,-27,16µM*,?,?,-30%,?,26%
Cc1ccnc(NC(=O)c2cc([N+](=O)[O-])cc([N+](=O)[O-])c2)c1,-4%,i,5,-4,-4%,3%[11.3 µM],nt,nt,nt,nt
Cn1c(CC(=O)Nc2ccccc2F)nnc1SCC(=O)Nc1nncs1,-4%,i,11,8,-20%,-7%,nt,nt,nt,nt
Nc1cc2[nH]c(=O)c3ccccc3c2cc1Br,-21%,i,-12,0,0.32µM*,1%,?,1.5µM*,7%,59%
Cc1cc(C)c(S(=O)(=O)NC2CC3CCC2C3)c(C)c1 (centres undefined),-30%,i,8,5,?,21%,?,-2%,-17%,-5%
COc1ccc(Nc2nnc(-c3ccc(N4CCOCC4)c([N+](=O)[O-])c3)c3ccccc23)cc1,4%,i,-1,-16,?,4%,4.1µM*,2%,?,23%
CC1Sc2ccc(S(=O)(=O)N3CCC(C(=O)Nc4ccc(Cl)cc4)CC3)cc2NC1=O (centres undefined),-10%,?,9,-7,20µM*,nt,5.2µM*,?,?,30%
CC(C)C[C@H]1CN=C(Nc2ccccc2)N1CCc1ccc(F)cc1,-33%,i,-13,17,8.9µM*,-14%,7.3µM*,?,18µM*,60%
Cc1ccccc1C(=O)N1CCN(c2ccc(NC(=O)CSc3ccc(Cl)cc3)cc2)CC1,-4%,i,6,9,4.5µM*,?,4.1µM*,?,?,14%
COc1ccc(C[C@@H]2OC3(C=CC(=O)C=C3)O[C@H]2Cc2ccc(OC)cc2)cc1,11µM*,nt,-13,-118*,2.8µM*,?,2.3µM*,2.6µM*,0.82µM*,?
Cc1cc(C)cc(CN2CCOc3ccc(CN4CCC(O)(c5cccnc5)CC4)cc3C2)c1,nt,i,nt,nt,nt,nt,nt,nt,nt,nt
CC(C)(C)c1ccc(Cn2cnc(-c3ccc([N+](=O)[O-])cc3)c2)cc1,-21%,i,-21,-26,8.9µM*,13%,21µM*,?,?,51%
O=C(c1ccc2c(c1)OCO2)C1CCCN(Cc2ccc(OC(F)F)cc2)C1 (centres undefined),-38%,i,-3,-76*,?,nt,?,?,?,12%
CCNC(=O)c1ccc2nc(CCc3ccccc3)oc2c1,-2%,nt,2,nt,8%,nt,nt,nt,nt,nt
Cc1ccccc1N=C1NC(=O)/C(=C/c2cccn2C)S1,-2%,?,-17,-15,2%,nt,nt,nt,nt,nt
Cc1cc(S(=O)(=O)NCCCN2CCOCC2)ccc1F,4%,i,-9,-29,8%,-1%,nt,nt,nt,nt
Cc1ccccc1OCCNC(=O)c1ccccc1Sc1ccccc1C#N,-26%,i,-1,-2,10µM*,0%,-25%,-6%,-16%,-1%
O=C(Nc1nnc(SCc2ccc(F)cc2)s1)c1ccccn1,-32%,?,-26,-66*,1.6µM*,?,?,?,18µM*,55%
CCCC[C@H]1COCCS(=O)(=O)N1Cc1ccc(Br)cc1,0%,i,0,-19,10µM*!,-18%,?,-17%,?,16%
COCCOC(=O)N1CCN(/[N+]([O-])=N/Oc2ccc([N+](=O)[O-])cc2[N+](=O)[O-])CC1,-98%,nt,nt,nt,?,nt,nt,nt,nt,nt
O=C(Nc1cccc(NC(=O)c2cccs2)c1)c1ccc([N+](=O)[O-])o1,22µM*,?,-4,-5,5.6µM*,?,5.2µM*,21µM*,12µM*,?
COc1ccc(/C(C)=N/NC2=NCCN2)cc1Cl,-23%,?,-5,-22,1%,-29%,nt,nt,nt,nt
CC(NC(=O)C1CCN(CCOc2ccc(Cl)cc2)CC1)c1cccc2ccccc12 (centres undefined),11µM*,?,-17,-53*,6.3µM*,?,26µM*,18µM*,?,-27%
COc1ccc(NC(=S)N(CCc2ccc(OC)c(OC)c2)Cc2ccccn2)cc1,5%,i,2,15,-15%,-12%,nt,nt,nt,nt
Cn1cc(C(N)=O)c2ccccc21,-4%,i,0,?,5%,2%,nt,nt,nt,nt
CC(C)C[C@H](NC(=O)CNC(=O)[C@H](Cc1ccc(O)cc1)NC(=O)[C@H](CO)NC(=O)[C@H](Cc1c[nH]c2ccccc12)NC(=O)[C@H](Cc1cnc[nH]1)NC(=O)[C@@H]1CCC(=O)N1)C(=O)N[C@@H](CCCN=C(N)N)C(=O)N1CCC[C@H]1C(=O)NCC(N)=O (stereo in doubt),nt,i,9,nt,nt,-5%,nt,nt,nt,nt
C=CCn1c(O)c(N=NC(=S)Nc2ccc(OC)cc2)c2ccccc21,-30%,?,-38,-17,?,?,?,?,?,-12%
C#Cc1ccc(NC(=O)C2(C)CCN2C(=O)c2ccccc2CCc2ccccc2)cc1 (centres undefined),-27%,i,2,-5,?,-22%,?,-13%,?,2%
